Experimental findings from PubChem BioAssay (NCATS) are described below.

Inconclusive results are not listed. Entries that show only a call come without a potency. Calls of active or inactive are those of the source. Calls come from the whole dose curve; as a rule, active = well fitted inhibition curve with a large enough effect; inconclusive = small, poorly fitted or top-dose-only effect; inactive = flat fitted curve, though single readings scatter.

The experiment concerns Zika virus NS2B-NS3 protease. As to the kind of experiment: Primary screen GU AMC qHTS for Zika virus inhibitors (AID 1347154). Note: nearly all actives have a fitted effect of over 70% in size. The method, boiled down:
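Fluorogenic AMC-substrate cleavage by noncovalent NS2B-NS3 protease complex (25 nM, pH 8.0 Tris buffer with Tween 20) followed for 15 minutes at room temperature (~20% conversion). Percent inhibition from ex340/em450 signal change, fitted by 4-parameter Hill equation.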
In general terms: qHTS replaces the single test concentration by a dilution series.

Regarding `CSCC[C@H](NC(=O)[C@H](Cc1ccccc1)NC[C@@H](NC[C@@H](N)CS)C(C)C)C(=O)O`, the Potency result is “inactive”.
Under `COc1ccc(CCCn2ncc3c2nc(N)n2nc(-c4ccco4)nc32)cc1` stands “inactive”.
For `Cc1ccc(CC2(O)CCN(CCOc3ccc(O)cc3)CC2)cc1`, the Potency result was “inactive”.
